Source: PubChem
Only some compounds are listed: those with a hit (about 4.3% of all), similar ones and a draw of the others.
Wnt act = Wnt/beta-catenin pathway activators, primary screen, cell-based, plate reader, single point; Wnt/beta-catenin reporter cell assay, activator; hit rate 1.2% among 300,000; activation, % at 9.35 µM; in the data active = activation above about 30%, passing the limit was not always enough; inconclusive = no clear call, values can overlap the other calls;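 note: 0% = neutral control wells and 100% = positive control wells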
MLL AF4-AF9 inh = inhibitors of AF4 peptide binding to AF9, primary screen, biochemical, AlphaScreen, biotin-AF4 peptide, FLAG-AF9, single point. Protein AF-9 (Homo sapiens), P42568. inhibition, % at 10 µM. hit rate 0.47% among 350,000;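 active = every replicate reaching a set inhibition limit, whatever the replicate mean, cut at about 25% in these data; inconclusive = mean inhibition reaches that limit but some replicates miss it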;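 note: 0% = plate neutral control median and 100% = total signal loss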
Target sequence (P42568 whole entry, looked up): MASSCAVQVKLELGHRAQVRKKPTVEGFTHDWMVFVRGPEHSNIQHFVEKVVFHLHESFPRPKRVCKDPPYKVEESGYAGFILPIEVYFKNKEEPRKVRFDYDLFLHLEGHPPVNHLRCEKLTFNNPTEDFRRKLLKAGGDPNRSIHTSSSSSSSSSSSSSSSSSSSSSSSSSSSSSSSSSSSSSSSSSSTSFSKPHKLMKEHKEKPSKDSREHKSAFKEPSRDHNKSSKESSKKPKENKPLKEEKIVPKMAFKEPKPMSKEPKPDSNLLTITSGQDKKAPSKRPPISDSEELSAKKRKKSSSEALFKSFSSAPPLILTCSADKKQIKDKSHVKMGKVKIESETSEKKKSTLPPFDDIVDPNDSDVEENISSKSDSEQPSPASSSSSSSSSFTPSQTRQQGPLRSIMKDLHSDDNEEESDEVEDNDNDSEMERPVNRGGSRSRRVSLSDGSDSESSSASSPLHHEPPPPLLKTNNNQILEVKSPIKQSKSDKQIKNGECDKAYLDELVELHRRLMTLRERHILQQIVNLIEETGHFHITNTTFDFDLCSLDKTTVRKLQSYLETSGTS
esBAF inh = Bmi1 luciferase reporter increase in mESCs, primary screen, esBAF inhibitor project, mouse ES cells, Bmi1 luciferase knock-in, single point. 24 h; 100% = twice the neutral-well signal. hit rate 2% among 350,000. AID 602393, 2012. reporter increase, % at 12.5 µM; in the data active = activation above about 40%; inconclusive = no clear call, values can overlap the other calls;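 note: 0% = median of the plate's neutral control wells and 100% = double that signal; a rise in the Bmi1 reporter signal indicates esBAF inhibition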
SMARCA2 act = SMARCA2 (BRM) function activators, primary screen, cell-based, luminescence, high throughput. MG213 cells, MMTV-luciferase reporter, dexamethasone, overnight. activation, % at 9.1 µM. hit rate 1% among 370,000. AID 652017, 2013; in the data active = activation above about 7.8%;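 note: 0% = vehicle wells and 100% = reference activator wells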
MITF act = activators of MITF-driven TRPM1 promoter reporter, primary screen, cell-based, SK-MEL-5, luciferase, single point. activation, % at 12.5 µM. hit rate 0.75% among 300,000. SK-MEL-5 TRPM1-promoter luciferase, 24 h; % of positive control, neutral wells = 0;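 active = mean activation of at least 80% with every replicate also reaching 80%; inconclusive = mean reaches 80% but some replicate falls short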;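 note: 0% = neutral control wells and 100% = parthenolide positive control wells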
FGF22 binding = binders of human FGF22 protein, primary screen, FGF22 synaptogenesis inhibitor project, biophysical, thermal shift, single point | recombinant FGF22 thermal shift, SYPRO orange fluorescence; percent of sucrose octasulfate shift, DMSO zero | activity (Tm shift, normalised), % at 9.99 µM | hit rate 1.5% among 340,000;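 active = mean Tm shift, scaled 0 neutral to 100 positive control, at about 1.3% or above, every replicate too, limit read from the data; inconclusive = no clear call, values can overlap the other calls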
The depositor's hits bear a star; ? = inconclusive; . = no result shown.

SMILES | Wnt act | MLL AF4-AF9 inh | esBAF inh | SMARCA2 act | MITF act | FGF22 binding
CO[C@@H]1CN(C)C(=O)c2ccc(NC(=O)C3CCOCC3)cc2OC[C@@H](C)N(C(=O)Nc2ccc(C(F)(F)F)cc2)C[C@H]1C | . | -2 | 15 | . | . | 0
COc1cccc(-c2ccc3c(c2)O[C@@H](CN(C)C(=O)c2ccccc2F)[C@@H](C)CN([C@@H](C)CO)S3(=O)=O)c1 | . | 0 | 12 | . | . | 0
Cc1ccc(C2=NNC(c3cccc(F)c3)S2)cc1 (stereo unspecified) | 6 | 0 | . | 1 | -19 | 43
COc1cccc(-c2cc(C(=O)N3CCOCC3)no2)c1 | 28 | 0 | 8 | 5 | 57 | 0
COc1cc(O)c2c(=O)cc(-c3ccccc3)oc2c1 | 23 | 4 | 50* | 0 | 95* | 0
CCCC#Cc1cnc2c(c1)C(=O)N([C@H](C)CO)C[C@@H](C)[C@@H](CN(C)C(=O)Nc1c(C)noc1C)O2 | . | -5 | 7 | . | . | 1
COc1ccc(C2c3[nH]c4ccccc4c3CCN2C(=O)c2ccc(=O)n(C)n2)c(F)c1 (stereo unspecified) | . | -5 | . | -1 | 7 | 0
CCCC#Cc1ccc2c(c1)COc1c3ccccc3nn1-2 | ? | 1 | 1 | 5 | 51 | 0
CC(C)(C)c1ccc(C(=O)Nc2ccc(C=C(C#N)C#N)cc2)cc1 | . | . | . | 0 | ? | .
CCCc1c(C(=O)N/N=C(\C)c2ccc3c(c2)OCO3)nnn1-c1nonc1N | 0 | -3 | -1 | -2 | . | 0
O=C(Nc1ncc(Cc2cccc(Cl)c2)s1)C1CCCO1 (stereo unspecified) | . | . | . | 6 | 97* | .
O=C(C[C@H]1C[C@H]2c3cc(NC(=O)NC4CCCCC4)ccc3O[C@H]2[C@@H](CO)O1)NCCc1ccccc1 | . | 2 | . | . | . | 0
Cc1ccc2c(c1)COc1c3ccc(C(=O)N[C@@H](C)CO)cc3nn1-2 | 18 | -5 | 62* | 4 | 77 | 0
COc1ccc(CNc2ccc([N+](=O)[O-])cn2)cc1 | 21 | 0 | 63* | 4 | 70 | 0
CCOC(=O)CC(=O)CSc1nc2ccc(C)cc2cc1C#N | 22 | 0 | 34 | 8.8* | 74 | 0
O=C(C[C@@H]1CC[C@H]2[C@@H](COC[C@H](O)CN2Cc2ccccc2F)O1)N[C@H]1CCN(Cc2ccccc2)C1 | . | 6 | -6 | . | . | 0
COc1ccc(N/C=C\C(=O)c2ccc3c(c2)OCO3)cc1 | 75* | . | . | 2 | 53 | .
CCCC#Cc1ccc([C@H]2[C@@H](C#N)N(S(=O)(=O)c3cccc(F)c3)[C@@H]2CO)cc1 | . | 1 | 1 | . | . | 0
Cc1ccc(C(=O)O/N=C(\N)c2cccc([N+](=O)[O-])c2)cc1 | -2 | 8 | 40 | 4 | 94* | 0
CCC(=O)Nc1cccc(NC(=O)c2ccc3c(c2)OCCO3)c1 | . | . | 72* | 1 | 67 | .
C=CCn1c(SCC(=O)Nc2ccccc2-c2ccccc2)nc2cc(C(=O)O)ccc2c1=O | -4 | 2 | . | 2 | 14 | 43*
CCCNC(=O)[C@@H]1[C@@H](CO)[C@@H]2Cn3c(ccc(-c4ccccc4)c3=O)[C@H]1N2C(=O)CC1CC1 | . | -7 | 5 | . | . | 0
CC(C)NC(=O)N(C)C[C@H]1OCCCC[C@H](C)Oc2ccc(NS(=O)(=O)c3ccc(F)cc3)cc2C(=O)N([C@H](C)CO)C[C@@H]1C | . | -2 | -2 | . | . | 0
Cc1cn(-c2ccc(Br)cc2)[nH]c1=O | 11 | -3 | 52* | 3 | 23 | 0
CCCCN1C(=S)NC[C@@H]1Cc1cccc2ccccc12 | 12 | -6 | 59* | 4 | 32 | 0
SMILES | Wnt act | MLL AF4-AF9 inh | esBAF inh | SMARCA2 act | MITF act | FGF22 binding
Cc1ccc(C(=O)OCC(=O)Nc2ccc3c(c2)OCO3)o1 | 1 | . | -2 | 0 | -1 | .
Cc1nc(SCc2ccccc2)nc2c1CCC2 | 16 | 0 | 100* | 3 | 93* | 0
CCCCCCCN1C2=NCCCN2c2ccccc21 | -3 | 0 | 8 | -1 | -2 | 43*
C[C@@H]1CN([C@H](C)CO)C(=O)c2cc(N(C)C)ccc2O[C@@H]1CN(C)C(=O)Nc1ccc2c(c1)OCO2 | . | 1 | -5 | . | . | 0
Cc1ccc(S(=O)(=O)N(C)c2ccc(C)c([N+](=O)[O-])c2)cc1 | ? | 3 | . | 5 | -5 | 43*
Cc1cc(O)c(C(=O)Nc2cccc(Cl)c2)c(=O)n1C | 6 | -2 | 59* | 4 | 51 | 0
O=C(Nc1ccc2c(c1)OCCO2)c1ccc(Br)o1 | 55* | . | 17 | 5 | 48 | .
COc1ccc(-c2nc(C#N)c(NCc3ccco3)o2)cc1 | 14 | 2 | 39 | 0 | 30 | 0
O=C(O)C[C@H]1C[C@@H]2c3cc(NC(=O)CC4CC4)ccc3O[C@@H]2[C@H](CO)O1 | . | -3 | 0 | . | . | 0
CCOC(=O)c1c(C)n(OCc2ccccc2)c2ccc3nonc3c12 | -2 | 33* | -3 | 4 | 12 | 0
CCOc1cc(C2Nc3ccccc3C(=O)N2c2ccccc2)ccc1O (stereo unspecified) | 10 | -40 | 45* | 1 | 33 | .
O=C(CSc1nnc(-c2cccnc2)o1)Nc1cccc(F)c1 | -4 | 0 | 61* | 1 | 72 | 0
CCOC(=O)N1CCN(CC(=O)Nc2sc(CC)cc2C(=O)c2ccc(OC)cc2)CC1 | -1 | 27* | -6 | -1 | -2 | 0
COC(=O)c1ccccc1S(=O)(=O)NC(=O)c1ccccc1 | -2 | . | 0 | -1 | -7 | .
CCCN(C)C[C@H]1Oc2cc(-c3cccc(C#N)c3)ccc2S(=O)(=O)N([C@@H](C)CO)C[C@H]1C | . | 1 | -4 | . | . | .
COc1cc(N2Cc3ccccc3C2)ccc1C=O | 7 | -11 | 51* | 6 | . | 0
COc1ccc2c3c([nH]c2c1)[C@@H](CO)N(C(=O)Cc1ccccn1)CC31CN(Cc2ccccn2)C1 | . | 5 | . | . | . | .
CCNC(=O)C[C@H]1C=C[C@H](NC(=O)C2CCOCC2)[C@@H](CO)O1 | . | 3 | -1 | . | . | 0
